Experimental findings from PubChem BioAssay (NCI) are described below.

Compounds without any hit were thinned out: in the full panel of roughly 83,000, 20% have a hit.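 In brief: 96-well plates, 48 h treatment, single concentration, percent growth endpoint.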 Unmarked numbers belong to inactive results. The source made the active and inactive calls. The calls were made as follows: active = growth percent below 10; inactive = the rest.

The first experiment concerns K-562 leukemia. Briefly: NCI-60 one-dose screen, 48 h (100 = growth as untreated, 0 = no growth, -100 = all killed). The settings on record: 10 µM unless noted.
For the compound `O=C(c1cccc(C(=O)c2ccc3c4c(cccc24)C(=O)N(c2ccccc2)C3=O)c1)c1ccc2c3c(cccc13)C(=O)N(c1ccccc1)C2=O`, the growth was 89.8%. Same read-out and setting: as for `Cc1ccc2nc(N)nnc2c1`, the figure is 108%; as for `CCOc1ccncc1[N+](=O)[O-]`, 100%; as for `Oc1cc(O)c2c(c1)O[C@H](c1ccc(O)c(O)c1)[C@@H](O)C2`, 104%.

As to `C=CCOc1ccc(Cl)cc1Cl`, the growth is 5.12% (active).

With `CCOC(=O)/C(O)=C(\C=N\C(=S)Nc1ccc(Cl)c(Cl)c1)C(=O)OCC`, the growth was 92.7%. On the same count and under the same terms, in the case of `CCOc1ccc(NC(=S)N2CCC(CCCC3CCN(C(=S)Nc4ccc(OCC)cc4)CC3)CC2)cc1` it was 61.5%; in that of `Clc1ccc(C(SCc2ccccc2)SCc2ccccc2)cc1`, 92.7%; in that of `CC(=O)C1C(=O)C(=O)N(c2ccc(Cl)c(Cl)c2)C1=O` (configuration not stated), 108%. The same measure, in the same setting: in the case of `c1ccc(Oc2c3ccccc3nc3ccccc23)cc1` it was 8.65% (active); in that of `O=[N+]([O-])c1ccc2[nH]c(=S)n(/C=C(/c3ccc(Cl)cc3Cl)S(=O)(=O)Cc3ccc(Cl)cc3Cl)c2c1`, 102%. Same read-out and setting: as for `COc1cc(OC)c(NC(=O)C(Sc2nc(C)cc(C)c2C#N)c2ccccc2)cc1Cl` (configuration not stated), the figure is 105%. Take `O=c1nc(Nc2cccc(Cl)c2)oc2cc(Cl)oc(=O)c12`: the growth is 81.6%.

`C/C(O)=C(/C=N\C(=S)Nc1ccc(S(=O)(=O)Nc2nccs2)cc1)C(=O)Nc1ccccc1C`: the growth was 93.7%. Still for that read-out and setting: in the case of `CC(O)C(F)(F)C(F)(F)C(F)(F)F` (configuration not stated) it was 111%; in that of `CCOP(=O)(NC(c1ccccc1)c1ccccc1)OCC`, 114%; in that of `CCCCn1cnc2c(=O)[nH]cnc21`, 97.7%.

Turning to `O=CNCCc1ccccc1`, the growth was 89.9%. On the same count and under the same terms, as for `COC1OC(C(COC(C)=O)OC(C)=O)C(OC(C)=O)C(OC(C)=O)C1OC(C)=O` (configuration not stated), the figure is 119%. As for `CC(=O)C1C(=O)C(=O)N(c2cccc([N+](=O)[O-])c2)C1=O` (configuration not stated), the growth was 112%. Same read-out and setting: as for `CCOc1ccc2c(c1)c(C)cc(C)[n+]2CC`, the figure is 47.2%; as for `S=CN1CCCCC1`, 101%; as for `Cc1nc(C)c(C(=O)O)cc1C(=O)O`, 99.6%.

As to `NC(CSSCC(N)C(=O)O)C(=O)O` (configuration not stated), the growth is 13.8%. For the compound `C/C(O)=C(/C=N/C(=S)Nc1ccccc1)C(=O)Nc1ccccc1C`, the growth was 100%. Still for that read-out and setting: in the case of `CC(C)(C)[Si](C)(C)OCC1OC(n2cnc3c(N)ncnc32)CC1OS(C)(=O)=O` (configuration not stated) it was 105%; in that of `CC(=O)NCNC(C)=O`, 112%.

The subject of a further experiment is MALME-3M melanoma. The description is as above. The settings on record: 10 µM unless noted.
`O=C(c1cccc(C(=O)c2ccc3c4c(cccc24)C(=O)N(c2ccccc2)C3=O)c1)c1ccc2c3c(cccc13)C(=O)N(c1ccccc1)C2=O`: the growth was 101%. Turning to `Cc1ccc[n+](CCC(N)=O)c1`, the growth was 79.3%. Same read-out and setting: as for `Oc1cc(O)c2c(c1)O[C@H](c1ccc(O)c(O)c1)[C@@H](O)C2`, the figure is 103%; as for `Cn1c(=O)c2nc3c(=O)n(C)c(=O)n(C)c3nc2n(C)c1=O`, 120%; as for `C=CCOc1ccc(Cl)cc1Cl`, 113%. Regarding `CCOC(=O)/C(O)=C(\C=N\C(=S)Nc1ccc(Cl)c(Cl)c1)C(=O)OCC`, the growth is 89.3%. As to `CCOc1ccc(NC(=S)N2CCC(CCCC3CCN(C(=S)Nc4ccc(OCC)cc4)CC3)CC2)cc1`, the growth was 80.1%. As for `Clc1ccc(C(SCc2ccccc2)SCc2ccccc2)cc1`, the growth is 75.8%.

Consider `CC(=O)C1C(=O)C(=O)N(c2ccc(Cl)c(Cl)c2)C1=O` (configuration not stated), for which the growth was 92.4%. For the compound `Cc1cc(Cl)cc(Cc2cc(Cl)cc(C)c2O)c1O`, the growth is -7.41% (active). The same measure, in the same setting: in the case of `N#C/C(=C\c1ccc(C#N)cc1)C(=O)c1ccccc1` it was 109%; in that of `C/C(O)=C(/C=N\C(=S)Nc1ccc(S(=O)(=O)Nc2nccs2)cc1)C(=O)Nc1ccccc1C`, 108%. Regarding `CCOP(=O)(NC(c1ccccc1)c1ccccc1)OCC`, the growth was 89.7%. For the compound `CC(=O)OCC1OC(n2cnc3c(=S)nc(N)[nH]c32)C(OC(C)=O)C1OC(C)=O` (configuration not stated), the growth was 84.4%. On to `CCCCn1cnc2c(=O)[nH]cnc21`, for which the growth is 158%. Regarding `O=CNCCc1ccccc1`, the growth was 130%.

Consider `Cc1c(Cl)cccc1N=C=S`, for which the growth was 99%. Consider `CC(=O)C1C(=O)C(=O)N(c2cccc([N+](=O)[O-])c2)C1=O` (configuration not stated), for which the growth is 124%. The same measure, in the same setting: as for `CCOc1ccc2c(c1)c(C)cc(C)[n+]2CC`, the figure is 101%; as for `Cc1nc(C)c(C(=O)O)cc1C(=O)O`, 105%; as for `Cc1cc(CC(=O)NCCO)n(CCO)c(=O)c1`, 115%. Still for that read-out and setting: as for `NC(CSSCC(N)C(=O)O)C(=O)O` (configuration not stated), the figure is 4.18% (active). Consider `C/C(O)=C(/C=N/C(=S)Nc1ccccc1)C(=O)Nc1ccccc1C`, for which the growth is 89.1%. With `NNC(=O)N/N=C1\C(=O)N(c2nccs2)C(=O)C(=O)C1c1nc2ccccc2s1` (configuration not stated), the growth was 98.7%. Regarding `C(=C\c1ccncc1)/c1ccncc1`, the growth was 87.1%.
